Measured values taken from PubChem BioAssay (NCATS).
Records with an inconclusive call do not appear. Active and inactive are the calls of the source. Unless noted, calls follow the shape of the dose curve; as a rule, active = well fitted curve in the direction sought with a large enough effect; inconclusive = small, poorly fitted or top-dose-only effect, or another doubt; inactive = no such curve, though single readings can be large; an effect the other way counts as inactive or inconclusive.

Tests used:
[1] = qHTS for Inhibitors of Plasmodium falciparum (DD2) proliferation (AID 504314);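 also: parasite DNA measured by SYBR Green fluorescence after red cell lysis; plate controls were DMSO vehicle for no effect and artemisinin wells for full effect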
Procedure, shortened: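 Erythrocytes infected with P. falciparum Dd2 (0.3% parasitemia, 2.5% hematocrit) exposed to compound 72 h at 37C, 5% CO2. Parasite DNA quantified by SYBR Green fluorescence after saponin/Triton lysis overnight; normalized to 0.29 uM artemisinin and DMSO.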

[2] = qHTS for Inhibitors of Plasmodium falciparum (GB4) proliferation (AID 504315);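 also: 0% = DMSO vehicle and -100% = 0.29 µM artemisinin control; nearly all actives have a fitted effect of over 50% in size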
Procedure, shortened: (§1)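 Erythrocytes infected with P. falciparum line (0.3% parasitemia, 2.5% hematocrit final) incubated with compounds 72 h at 37 °C, 5% CO2; SYBR Green lysis buffer added, fluorescence read next day. Normalized to 0.29 uM artemisinin and DMSO.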

[3] = qHTS for Inhibitors of Plasmodium falciparum (7G8) proliferation (AID 504316);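 also: series mostly up to about 6.7 µM; 0% = DMSO vehicle and -100% = 0.29 µM artemisinin full kill; nearly all actives have a fitted effect of over 65% in size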
Procedure, shortened: as §1

[4] = qHTS for Inhibitors of Plasmodium falciparum (HB3) proliferation (AID 504318);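 also: 0% = DMSO vehicle and -100% = artemisinin control; nearly all actives have a fitted effect of over 60% in size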
Procedure, shortened: as §1

[5] = qHTS for Inhibitors of Plasmodium falciparum (CP250) proliferation (AID 504320);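 also: plate controls were DMSO vehicle for no effect and 0.29 µM artemisinin control for full effect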
Procedure, shortened: as §1

[6] = molecular target: Atrial natriuretic peptide receptor 1 (Homo sapiens) (UniProt P16066); experiment: Natriuretic polypeptide receptor (hNpr1) antagonism - Pilot CMLD screen (AID 1347052; calls by dose curve;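 also: HEK293 cells with hNpr1 stimulated by hNppA peptide at 0.1 nM; cGMP level read as GloSensor luciferase luminescence after agonist stimulation; series mostly up to about 9.2 µM; % is scaled to controls: 0 for no effect and ±100 for the full control effect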)
Atrial natriuretic peptide receptor 1 (Homo sapiens), sequence (P16066 whole entry, looked up): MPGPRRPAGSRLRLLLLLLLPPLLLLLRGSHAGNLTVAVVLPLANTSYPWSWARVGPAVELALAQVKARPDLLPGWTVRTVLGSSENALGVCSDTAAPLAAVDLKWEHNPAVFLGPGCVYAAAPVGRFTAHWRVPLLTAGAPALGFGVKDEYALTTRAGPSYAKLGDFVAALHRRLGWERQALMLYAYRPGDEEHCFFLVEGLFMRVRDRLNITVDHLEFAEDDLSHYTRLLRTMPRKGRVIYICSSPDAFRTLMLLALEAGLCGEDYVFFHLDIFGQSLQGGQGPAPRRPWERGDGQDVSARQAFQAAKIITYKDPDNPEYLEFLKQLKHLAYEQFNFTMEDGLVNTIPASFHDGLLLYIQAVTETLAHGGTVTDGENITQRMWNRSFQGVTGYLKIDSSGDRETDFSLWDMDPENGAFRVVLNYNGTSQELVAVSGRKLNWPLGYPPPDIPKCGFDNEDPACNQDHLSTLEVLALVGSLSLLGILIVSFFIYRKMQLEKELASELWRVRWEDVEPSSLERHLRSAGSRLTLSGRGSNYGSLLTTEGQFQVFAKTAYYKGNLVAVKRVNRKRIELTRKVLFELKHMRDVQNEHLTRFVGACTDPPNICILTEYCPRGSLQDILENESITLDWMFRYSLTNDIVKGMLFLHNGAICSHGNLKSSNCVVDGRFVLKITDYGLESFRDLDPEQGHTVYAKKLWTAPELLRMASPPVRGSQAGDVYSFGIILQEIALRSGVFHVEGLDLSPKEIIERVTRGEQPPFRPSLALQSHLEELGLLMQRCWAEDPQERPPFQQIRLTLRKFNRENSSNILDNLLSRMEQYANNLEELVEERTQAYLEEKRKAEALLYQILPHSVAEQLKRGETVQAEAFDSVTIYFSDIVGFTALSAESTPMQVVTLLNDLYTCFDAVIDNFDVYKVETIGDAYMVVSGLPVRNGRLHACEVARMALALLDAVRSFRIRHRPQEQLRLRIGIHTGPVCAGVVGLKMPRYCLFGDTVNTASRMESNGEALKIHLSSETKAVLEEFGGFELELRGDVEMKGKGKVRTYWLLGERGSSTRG

COc1cccc([C@H](O)Cn2cc(-c3ccc(CON=C(C)C)cc3)nn2)c1
inactive: Potency [1] | Potency [2] | Potency [3] | Potency [4] | Potency [5] | Potency [6]

O=C1[C@H]2[C@@H]3[C@@H](O)[C@H](O)CC(=NOCc4ccccc4)[C@@H]3CC[C@H]2C(=O)N1C1CCCCC1
inactive: Potency [1] | Potency [2] | Potency [3] | Potency [4] | Potency [5] | Potency [6]

COC(=O)N[C@H](C(C(=O)OC)=C(C)NCc1ccccc1)c1ccc(Cl)cc1
inactive: Potency [1] | Potency [2] | Potency [3] | Potency [4] | Potency [5] | Potency [6]

Cc1cccc(C)c1Nc1oc(-c2ccccc2)nc1-c1ccccc1
inactive: Potency [1] | Potency [2] | Potency [3] | Potency [4] | Potency [5] | Potency [6]

COC(=O)[C@@H]1C[C@@]23C(=NN=C(SC)C2Nc2ccccc23)N1C(C)=O (some centres not stated)
inactive: Potency [1] | Potency [2] | Potency [3] | Potency [4] | Potency [5] | Potency [6]

C=CC1=C2C=C(C3CC3)N(CCN3CCOCC3)C=C2C(=O)C(C)(OC(=O)c2ccco2)C1=O (configuration not stated)
inactive: Potency [1] | Potency [2] | Potency [3] | Potency [4] | Potency [5] | Potency [6]

COC(=O)N[C@@H](c1cccc(C)c1)[C@]1(C(=O)OC)CCCC1=O
inactive: Potency [1] | Potency [2] | Potency [3] | Potency [4] | Potency [5] | Potency [6]

CC1(OC(=O)C2CCCC2)C(=O)C=C2C=C(c3ccsc3)N(CC3CC3)C=C2C1=O (configuration not stated)
inactive: activity, negative = inhibition [1] -6.74% [at 1.12 µM] | Potency [2] | Potency [3] | Potency [4] | Potency [5] | Potency [6]

COC(=O)NCC=Cc1nc(CCCO)co1
inactive: Potency [1] | Potency [2] | Potency [3] | Potency [4] | Potency [5] | Potency [6]

C=C(C)C(O)C=CC=Cc1ccccc1 (configuration not stated)
inactive: Potency [1] | Potency [2] | Potency [3] | Potency [4] | Potency [5] | Potency [6]

O=C1CCCC1C(O)c1ccc2ccccc2c1 (configuration not stated)
inactive: Potency [1] | Potency [2] | Potency [3] | Potency [4] | Potency [5] | Potency [6]

C=CCOC(=O)N[C@H](c1ccc2ccccc2c1)[C@H](C)C=CCC(=O)OC
inactive: Potency [1] | Potency [2] | Potency [3] | Potency [4] | Potency [5] | Potency [6]

C=CCOC(=O)N[C@@H](c1coc2ccccc2c1=O)[C@@H](C)C=CCC(=O)OC
inactive: Potency [1] | Potency [2] | Potency [3] | Potency [4] | Potency [5] | Potency [6]

C#CCN1C(=O)[C@]2(OCCC=C[C@@H]2C)c2cc(OC)ccc21
inactive: Potency [1] | Potency [2] | Potency [3] | Potency [4] | Potency [5] | Potency [6]

O=C1OC2(CCCCC2)CC2=C1[C@H]1O[C@](c3ccsc3)(Cc3c1ccc1ccccc31)O2
inactive: Potency [1] | Potency [2] | Potency [3] | Potency [4] | Potency [5] | Potency [6]

COC(=O)CC=C1c2ccc(OC)cc2[C@@H](OC)[C@@H]1C
inactive: Potency [1] | Potency [2] | Potency [3] | Potency [4] | Potency [5] | Potency [6]

COC(=O)CC=C[C@H](C)[C@H](Cc1ccccc1Br)OC
inactive: Potency [1] | Potency [2] | Potency [3] | Potency [4] | Potency [5] | Potency [6]
